Laboratory results published in PubChem BioAssay AID1159580 (chemical genetic matrix, 2015).
Screen size: about 5,500 compounds; about 2,000 (36%) were called active. Roughly 18% stayed inconclusive and do not appear here. Cut-off read from the data, not from the text of the source: active = normalized growth mostly below about 0.91 (no sharp cut-off); inconclusive = no clear call, values can overlap the other calls; inactive = mostly above about 0.92. The list shows a part of the results.

Assay: chemical genetic growth profiling, strain panel (AID 1159580);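 note: tested at 20 µM; growth read once vehicle control cultures reached saturation at 30 °C; 1 = growth at the plate median or of vehicle wells; lower values mean less growth of the strain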
Conditions: S. cerevisiae deletion strains, growth OD

Measured: normalized growth

Cc1cc(C(=O)NNS(=O)(=O)c2ccc(F)c(Cl)c2)nn1-c1c(Cl)cc(Cl)cc1Cl
inactive: locus YAR019C, strain CDC15, active compounds read low 0.978 | locus YBL105C, strain PKC1, active compounds read low 0.979 | locus YBR135W, strain CKS1, active compounds read low 0.985 | locus YBR136W, strain MEC1, active compounds read low 0.987 | locus YBR160W, strain CDC28, active compounds read low 0.98 | locus YDL017W, strain CDC7, active compounds read low 0.985 | locus YDL028C, strain MPS1, active compounds read low 0.985 | locus YDL101C, strain DUN1, active compounds read low 0.975 | locus YDL108W, strain KIN28, active compounds read low 0.99 | locus YDL132W, strain cdc53, active compounds read low 0.974 | locus YDL214C, strain PRR2, active compounds read low 1.04 | locus YDR052C, strain DBF4, active compounds read low 0.987 | locus YDR054C, strain cdc34, active compounds read low 0.983 | locus YDR226W, strain ADK1, active compounds read low 0.98 | locus YDR477W, strain SNF1, active compounds read low 1.03 | locus YER123W, strain YCK3, active compounds read low 1.04 | locus YER133W, strain GLC7, active compounds read low 1.04 | locus YFL009W, strain cdc4, active compounds read low 0.982 | locus YFL029C, strain CAK1, active compounds read low 0.988 | locus YFR003C, strain YPI1, active compounds read low 0.981 | locus YFR019W, strain FAB1, active compounds read low 1.02 | locus YFR028C, strain CDC14, active compounds read low 0.979 | locus YGR040W, strain KSS1, active compounds read low 1.03 | locus YGR052W, strain FMP48, active compounds read low 1.1 | locus YGR092W, strain DBF2, active compounds read low 1.02 | locus YHR030C, strain SLT2, active compounds read low 1.09 | locus YHR079C, strain IRE1, active compounds read low 1.05 | locus YHR082C, strain KSP1, active compounds read low 1.11 | locus YHR205W, strain SCH9, active compounds read low 1.04 | locus YIL147C, strain SLN1, active compounds read low 0.99 | locus YJL095W, strain BCK1, active compounds read low 1.07 | locus YJL128C, strain PBS2, active compounds read low 0.905 | locus YJL157C, strain FAR1, active compounds read low 1.03 | locus YJR016C, strain ILV3, active compounds read low 0.982 | locus YJR066W, strain TOR1 (second series), active compounds read low 1.05 | locus YJR066W, strain TOR1, active compounds read low 1.02 | locus YKL048C, strain ELM1, active compounds read low 1.01 | locus YKL067W, strain YNK1, active compounds read low 1.03 | locus YKL101W, strain HSL1, active compounds read low 1.02 | locus YKL193C, strain SDS22, active compounds read low 0.996 | locus YKL203C, strain TOR2, active compounds read low 1.13 | locus YLR113W, strain HOG1, active compounds read low 1.06 | locus YLR133W, strain CKI1, active compounds read low 1.02 | locus YLR403W, strain SFP1, active compounds read low 1.06 | locus YML070W, strain DAK1, active compounds read low 1.03 | locus YMR001C, strain CDC5, active compounds read low 0.993 | locus YMR205C, strain PFK2 (second series), active compounds read low 1.03 | locus YMR277W, strain FCP1, active compounds read low 0.978 | locus YNL006W, strain LST8, active compounds read low 0.994 | locus YNL020C, strain ARK1, active compounds read low 1.03 | locus YNL161W, strain CBK1, active compounds read low 0.988 | locus YNL183C, strain NPR1, active compounds read low 1.13 | locus YNL207W, strain RIO2, active compounds read low 0.986 | locus YNL222W, strain SSU72, active compounds read low 0.99 | locus YNL307C, strain MCK1 (second series), active compounds read low 1.04 | locus YOL078W, strain AVO1, active compounds read low 0.99 | locus YOL136C, strain PFK27, active compounds read low 1.04 | locus YOR061W, strain CKA2, active compounds read low 1.03 | locus YOR119C, strain RIO1, active compounds read low 1.08 | locus YOR231W, strain MKK1, active compounds read low 1.03 | locus YOR329C, strain SCD5, active compounds read low 0.985 | locus YPL031C, strain PHO85, active compounds read low 1.04 | locus YPL153C, strain RAD53, active compounds read low 1.03 | locus YPL204W, strain HRR25, active compounds read low 1.04 | locus YPL209C, strain IPL1, active compounds read low 0.987 | locus YPL256C, strain CLN2, active compounds read low 1.02 | locus YPR025C, strain CCL1, active compounds read low 0.981 | locus YPR106W, strain ISR1, active compounds read low 0.98 | locus YPR111W, strain DBF20, active compounds read low 0.964 | strain NNK1, active compounds read low 0.986 | strain TSCII, active compounds read low 0.995
